# Epigenetic derep = Quantitative High-Throughput Screen for Regulators of Epigenetic Control. murine LDR cells, GFP reporter derepression, 30 h. Potency, µM (series often up to 53.9 µM), for the others: top-dose GFP activation, usual class: activators. 280,000 compounds, 0.2% hits; further: % of control where 0% means no effect; nearly all actives have a fitted effect of over 60% in size
#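 Derepression of a silenced CMV-GFP reporter in murine LDR cells is scored by enumerating GFP-positive cells with a laser-scanning microplate cytometer after 30 hours of treatment at 37 C.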
# Nrf2 inh = Nrf2 qHTS screen for inhibitors | A549 ARE-Fluc reporter, luciferase luminescence, 18-24 h | Potency, µM (top dose mostly 46 µM), for inactives: top-dose activity change, negative = inhibition, actives largely listed as inhibitors | 360,000 compounds, 2.1% hits; further: on the % scale 0 is the no-effect control and ±100 the full control effect; nearly all actives have a fitted effect of over 60% in size
#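 Quantitative HTS in A549 cells stably bearing an antioxidant response element-firefly luciferase construct. Inhibition of Nrf2-driven transcription was scored by luminescence after 18-24 h of compound exposure at 37 °C.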
# Nrf2 activator = qHTS of Nrf2 Activators | AREc32 ARE-luciferase reporter (MCF7-derived line), luminescence, 24 h | Potency, µM (doses to about 46.1 µM), inactives show at the top dose activation, hits mostly activators | 410,000 compounds, 0.31% hits | AID 624171, 2012; further: % of control where 0% means no effect; nearly all actives have a fitted effect of over 65% in size
#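 Reporter line AREc32 (ARE-Fluc), seeded overnight in OPTI-MEM with 5% FBS; compound pin-transferred, 24 hr at 37 deg C, 5% CO2; luminescent read-out.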
# PINK1 expr mod = A Quantitative High throughput Screen to Identify Chemical Modulators of PINK1 Expression. Potency, µM (titrated, usually from 76.6 µM), for the others: at the highest dose activation (PINK1 increase), most hits filed as activators. PINK1 immunofluorescence, high-content cytometry, 24 h. 410,000 compounds, 0.2% hits; active means well fitted activation curve with a large enough effect; inconclusive means small, poorly fitted or top-dose-only effect; cell line not stated here; further: % of control where 0% means no effect; nearly all actives have a fitted effect of over 65% in size
#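 Stable cell line, 250 cells/well, 12 h attachment; compounds pinned at 5 concentrations, 24 h; CCCP control. Fixed with nuclear dye, primary antibodies 12 h at 10 degrees C, secondary plus cell stain; laser-scanning cytometer read.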
# A549 viability = Nrf2 qHTS screen for inhibitors: counterscreen for cytotoxicity; A549 ARE-Fluc cells, CellTiter-Fluor viability, 18-24 h; Potency, µM (doses to about 46 µM), for the others: at the top dose activity change, negative = cytotoxicity, most hits filed as inhibitors; 390,000 compounds, 0.16% hits; AID 504648, 2011; further: on the % scale 0 is the no-effect control and ±100 the full control effect
#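 A549 ARE_Fluc cells in 5% FBS OPTI-MEM were exposed to compounds in concentration-response for 18-24 h at 37 deg C. Viability was read by CellTiter-Fluor fluorescence (Ex 405/Em 525) after 30 min, before the luciferase read.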
# Numbers without * were called inactive; u = inconclusive; x = not tested or not shown; [ ] = remark or other dose. Hits are enriched below; roughly 2.4% of the tested compounds scored in any of these assays. Unless noted, the call rests on the fitted dose curve; in most records, active means well fitted curve in the direction sought with a large enough effect; inconclusive means small, poorly fitted or top-dose-only effect, or another doubt; inactive means no such curve, though single readings can be large; an effect the other way counts as inactive or inconclusive. Potency means the concentration at half of the fitted maximal effect.
SMILES,Epigenetic derep,Nrf2 inh,Nrf2 activator,PINK1 expr mod,A549 viability
COCCN1CCN(C(=O)c2cnn(-c3nccc(-c4ccccc4F)n3)c2-c2ccco2)CC1,x,x,x,0.1%,x
CC(=O)NC(Cc1ccc(O)cc1)C(=O)NCC(N)C(=O)c1ccccc1 (configuration not stated),x,x,x,0.7%,x
CN1CCCC(CNC(=O)c2cnn(-c3ncc4c(n3)-c3ccccc3CC4)c2C2CC2)C1 (configuration not stated),x,x,x,1.5%,x
COc1ccc2cc(CNCc3ccccc3Cl)c(N3CCCC(CO)C3)nc2c1 (configuration not stated),x,x,x,-0.2%,x
CN(C)c1ccc(/C=C/c2ccccn2)cc1,x,x,x,20.2%,x
CCCOC(=O)/C(=C\C=C\c1ccco1)NC(=O)c1ccccc1,u,u,12.6µM*,0.9%,0.1%
CN(C)CCCNc1c2ccccc2nc2ccccc12,x,8.2µM*,-1.2%,-2.0%,8.2µM*
Cc1ccc(C(=O)Nc2cccc(S(=O)(=O)N3CCCCC3)c2)cc1[N+](=O)[O-],x,16.4µM*,0.6%,0.4%,-14.9%
COc1ccc2c(=O)cc(-c3ccncc3)oc2c1OC,x,16.4µM*,5.0%,-1.4%,-19.8%
CCOc1ccccc1N1C(=O)c2ccccc2N/C1=C\N1CCN(C(=O)c2ccco2)CC1,x,-4.3%,x,0.0%,-6.4%
CN(C)c1ccc(/C=C2\C=Cc3ccccc32)cc1Cl,x,x,x,0.9%,x
Nc1cccc(S(=O)(=O)N2CCN(S(=O)(=O)c3ccc4c(c3)OCCO4)CC2)c1,x,-19.3%,x,x,-1.0%
Cc1ccc(C)c(S(=O)(=O)c2nnn3c2nc(N2CCCCC2)c2sccc23)c1,-1.5%,u,-0.9%,0.5%,-0.6%
O=C(Nc1ccc(F)cc1)c1ccc(S(=O)(=O)NCC2CCCO2)cc1 (configuration not stated),-1.2%,23.1µM*,-0.5%,3.6%[38.3 µM],23.1µM*
O=C(C1CCC(CNS(=O)(=O)c2cccc3nsnc23)CC1)N1CCN(c2ccccn2)CC1 (configuration not stated),-0.1%,20.6µM*,6.4%,-0.7%,-4.9%
COc1ccc(OC)c(/C=C/C(=O)Nc2ccc(C(=O)OCCC(C)C)cc2)c1,-0.5%,2.3%,4.8%,0.7%,-0.7%
COc1ccc(CN2CCOc3ccc(C(O)c4cccnc4)cc3C2)c(F)c1 (configuration not stated),x,x,x,-1.0%,x
O=C1CCCC2=C1C1(CCSCC1)N=C(Nc1nc3ccccc3o1)N2,x,-2.4%,x,x,8.2%
CCN(CC)S(=O)(=O)c1cc(-c2nnc(-c3ccc(Br)cc3)o2)ccc1Cl,-3.5%,20.6µM*,-0.5%,1.3%,-21.9%
O=C(O)c1ccc(-c2noc(-c3cccc(C(F)(F)F)c3)n2)cc1,x,-25.0%,5.1%,0.0%,-7.6%
C=CCN=C1NN=C(c2cc(C)n(CCOC)c2C)CS1,-1.1%,u,-0.2%,2.4%,3.2%
CC1CN(c2nc3c(c(=O)n(Cc4ccc(Cl)c(Cl)c4)c(=O)n3C)n2C)CC(C)O1 (configuration not stated),1.2%,23.1µM*,0.1%,7.1%,u
CSc1nsc(/C=C/Nc2ccc(F)cc2)c1C#N,10µM*,-9.3%,u,0.4%,-19.9%
COCCNC(=O)c1ccc(-n2c(-c3ccccc3)cc3c2CCCCC3)cc1,0.0%,u,15.8µM*,u,-8.8%
NC(=O)c1ccc(NC(=O)COC(=O)C2(c3cccc(F)c3)CCCC2)cc1,-4.2%,-31.8%,-0.3%,2.7%,1.2%
SMILES,Epigenetic derep,Nrf2 inh,Nrf2 activator,PINK1 expr mod,A549 viability
Nc1c(Cl)ncnc1NCCO,0.0%,5.3%,-0.2%,0.6%,-0.7%
COc1cccc(CN(C)C(=O)c2ccc(NS(=O)(=O)c3ccc4[nH]c(=O)[nH]c4c3)cc2)c1OC,x,6.8%,-0.7%,-1.8%,-2.3%
Cn1c(/C=C/c2ccc(Cl)cc2Cl)c([N+](=O)[O-])c(=O)n(C)c1=O,x,25.9µM*,u,1.5%,u
O=C(NCCCCc1ccccc1)c1nn(-c2ccccc2)nc1CO,-3.1%,23.1µM*,-0.9%,-1.6%,-7.0%
O=C(Cn1c(O)c(/C=C2\C=Nc3ccc(Br)cc32)sc1=O)N1CCCC1,1.7%,u,0.5%,-2.2%,u
Cc1ccc(SC(C)C(=O)Nc2ccncc2)cc1 (configuration not stated),-1.0%,13µM*,-0.5%,3.4%[38.3 µM],-1.4%
O=C(c1ccc([N+](=O)[O-])o1)N1CCc2ccccc2C1,-1.6%,u,10.9%,6.2%,-12.6%
CCC(C)Nc1nc(N)c([N+](=O)[O-])c(Nc2ccccc2OC)n1 (configuration not stated),0.0%,14.6µM*,5.1%,3.6%,u
O=C1CN(S(=O)(=O)c2ccc3c(c2)OCCO3)CCN1S(=O)(=O)c1c(F)cccc1F,x,17.0%,x,x,-4.8%
Cc1ccc(NC(=O)Cc2n[nH]c(=O)c3ccccc23)cc1S(=O)(=O)N1CCCCCC1,x,10.3µM*,1.7%,1.0%,-17.8%
Cc1ccc2c(c1)N(C(=O)N1CCC(C(=O)NCCc3ccc(Cl)cc3)CC1)CC(C)O2 (configuration not stated),0.0%,-1.8%,-1.3%,-0.4%,0.8%
O=C(C1=C[C@@H](c2ccc(C(F)(F)F)cc2)C[C@@H](OCc2ccc(CO)cc2)O1)N1CCN(Cc2ccc3c(c2)OCO3)CC1,1.2%,16.4µM*,-0.4%,-0.7%,-21.6%
CCOc1cccc(NCc2cc3c(C(C)(C)C)nn(-c4ccccc4)c3[nH]c2=O)c1,3.3%,20.6µM*,22.6%,8.2%[38.3 µM],u
CC(=O)Nc1sc(/C(C#N)=C\c2cccc(Cl)c2)nc1-c1ccc(C)cc1,7.94µM*,-26.0%,0.1%[9.22 µM],1.8%,u
Cc1cccc(N2CCN(C(=O)CCS(=O)(=O)c3ccc4c(c3)NC(=O)CO4)CC2)c1C,x,14.6µM*,-0.8%,0.0%,-5.1%
Nc1cc(C(F)(F)F)ccc1NCCc1ccccn1,x,-4.0%,12.6µM*,2.1%,-16.9%
CC1(C)CC(C(=O)N2CCOc3ccc(CN4CCN(Cc5ccccn5)CC4)cc3C2)CCO1 (configuration not stated),x,x,x,-0.4%,x
Cc1sc(NC(=O)/C=C/C(=O)O)c(C(N)=O)c1-c1ccc(C(C)(C)C)cc1,-1.2%,-25.5%,12.6µM*,1.8%,-7.9%
O=C(NC1CC2CCC(C1)N2Cc1nnnn1Cc1ccco1)NC12CC3CC(CC(C3)C1)C2 (configuration not stated),0.0%,4.11µM*,1.8%,-4.1%,-28.0%
CCn1c(SCc2ccc(F)cc2Cl)nc(=O)c2c(C(=O)OC)cc(C3CC3)nc21,-0.7%,x,-4.0%,6.6%,-2.1%
C=C1C(=O)O[C@H]2C1CC[C@@](C)(O)C13C=CC(C)(C21)C1(C3)C(=O)O[C@@H]2C3C(C)=CCC3[C@](C)(O)C[C@H](OC(C)=O)C21 (some centres not stated),2.0%,-28.3%,15.8µM*,17.8%,-10.1%
